MK inhibit = inhibitors of Streptococcus pneumoniae mevalonate kinase | purified MK, PK/LDH-coupled NADH absorbance 340 nm | inhibition, % at 10 µM | actives 0.48% (n = 65,000);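 active = ranked among the strongest by inhibition in the single 10 µM screen, a fixed top-ranked set picked for dose follow-up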
NADH enzymes = blocks coupling enzymes of NAD/NADH assays; coupled PK/LDH NADH assays, four targets; IC50, µM (top dose mostly 10 µM), for the others: at the top dose inhibition; actives 0.02% (n = 65,000);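 active = single-dose screening hits from any of four coupled enzyme assays that gave an IC50 when retested across doses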;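 note: the DPM-DC format reads NADH fluorescence rather than 340 nm absorbance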
Spn PMK inh = blocks S. pneumoniae phosphomevalonate kinase; inhibition, % at 10 µM; purified PMK, PK/LDH-coupled NADH absorbance 340 nm; actives 0.49% (n = 65,000); AID 539;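 active = top-ranked compounds by inhibition in the single 10 µM screen, taking a fixed number of the strongest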;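 note: 0% = full reaction with DMSO carrier and 100% = background rate without enzyme reaction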
Autofluor 339 = intrinsic fluorescence of library compounds, ex339/em460 – biochemical, MLSMR library, data from DPM-DC assay, artefact control, profiling panel; compound autofluorescence, ex339/em460 nm, NADH buffer; active compounds read high; 1 = no-compound wells, NADH background; fluorescence fold increase at 10 µM; actives 5.5% (n = 65,000);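 active = at 10 µM, mean starting fluorescence two-fold or more over control wells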;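 note: signal is the first read of a kinetic run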
Spn DPM-DC inh = blocks S. pneumoniae diphosphomevalonate decarboxylase. purified DPM-DC, PK/LDH coupled NADH fluorescence. calls only at 10 µM. actives 0.49% (n = 65,000). AID 556;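 active = the 320 compounds with the highest percent inhibition in the single-dose primary screen, excluding strongly autofluorescent ones, cut at about 32% in these data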;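 note: kinetic rate of NADH fluorescence loss reporting ADP formed by the decarboxylase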
A340 absorber = absorbance at 340 nm; AID 708; compound absorbance at 340 nm, fold over control; fold change at 10 µM; 65,000 tested, under 10 active;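 active = at 10 µM dose, initial 340 nm absorbance at least 2 fold that of control wells; inactive = change under 2 fold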;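 note: initial absorbance extrapolated from kinetic A340 decline of NADH oxidation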
The depositor's hits bear a star; [ ] = another dose, or the depositor's remark. Compounds with a hit are over-represented: about 6.8% of the library has one in this group of screens.

`C/C(=C\C(=O)Nc1nccs1)c1ccccc1` gave MK inhibit 4.0, NADH enzymes 1.0%, Spn PMK inh 0.0, Autofluor 339 0.98, Spn DPM-DC inh inactive and A340 absorber 1.07.
`CN1C(=O)CSc2ccc(NC(=O)NCCC3=CCCCC3)cc21` gave MK inhibit 13.0, NADH enzymes 7.0%, Spn PMK inh 2.0, Autofluor 339 1.02, Spn DPM-DC inh inactive and A340 absorber 1.05.
CCC1(CC)C(=O)C(C)(C)C(=O)OC1c1cccs1 (centres undefined) was read as MK inhibit 10.0, NADH enzymes 4.0%, Spn PMK inh 3.0, Autofluor 339 1.03, Spn DPM-DC inh inactive and A340 absorber 0.98.
For O=S(=O)(c1ccc(Cl)c(C(F)(F)F)c1)N1CCN(CC(O)COCC2CCCO2)CC1 (centres undefined) the results were MK inhibit 18.0, NADH enzymes 10.0%, Spn PMK inh 12.0, Autofluor 339 1.09, Spn DPM-DC inh inactive and A340 absorber 1.01.
CC1SC(=NC(=O)c2ccco2)NC1=O (centres undefined) was read as MK inhibit 4.0, NADH enzymes 10.0%, Spn PMK inh 26.0*, Autofluor 339 1.08, Spn DPM-DC inh inactive and A340 absorber 1.07.
`Cc1nc2ccccc2c2oc(C(=O)Nc3ccc4c(c3)OCCO4)cc12` gave MK inhibit 14.0, NADH enzymes 11.0%, Spn PMK inh 7.0, Autofluor 339 2.13* and A340 absorber 1.04.
`CCOc1ccc2nc(NCCNC(=O)C(C)C)c(C)cc2c1` gave MK inhibit 9.0, NADH enzymes 10.0%, Spn PMK inh 11.0, Autofluor 339 4.72* and A340 absorber 1.04.
For COc1cccc2c1OC1(C)CC2/C(=C(\C)O)C(=O)N1 (centres undefined) the results were MK inhibit 6.0, NADH enzymes 4.0%, Spn PMK inh 6.0, Autofluor 339 1.15, Spn DPM-DC inh inactive and A340 absorber 1.03.
For O=c1[nH]cnc2nn(-c3ccccc3)nc12 the results were MK inhibit 0.0, NADH enzymes 3.0%, Spn PMK inh 0.0, Autofluor 339 1.95, Spn DPM-DC inh inactive and A340 absorber 1.06.
For COc1ccc(S(=O)(=O)n2nc(OC(=O)c3c(-c4ccccc4Cl)noc3C)cc2N)cc1 the results were MK inhibit 1.0, NADH enzymes 0.0%, Spn PMK inh 0.0, Autofluor 339 1.12, Spn DPM-DC inh inactive and A340 absorber 1.03.
`COc1ccc(C2Nc3ccccc3C(=O)N2O)cc1OC` (centres undefined) gave MK inhibit 0.0, NADH enzymes 7.0%, Spn PMK inh 18.0, Autofluor 339 1.16, Spn DPM-DC inh inactive and A340 absorber 1.02.
`COc1ccc2cc(CN(CC3COCCO3)S(=O)(=O)c3ccccc3)c(=O)[nH]c2c1` (centres undefined) gave MK inhibit 11.0, NADH enzymes 7.0%, Spn PMK inh 11.0, Autofluor 339 1.64, Spn DPM-DC inh inactive and A340 absorber 1.08.
For CS(=O)(=O)N1CCN(C(=O)c2cc(-c3cccs3)nc3ccccc23)CC1 the results were MK inhibit 11.0, NADH enzymes 7.0%, Spn PMK inh 3.0, Autofluor 339 3.86* and A340 absorber 1.14.
Screening CCOc1cc(C2/C(=C(\O)c3cc(C)ccc3C)C(=O)C(=O)N2CCN(C)C)ccc1O (centres undefined) returned MK inhibit 8.0, NADH enzymes 11.0%, Spn PMK inh 0.0, Autofluor 339 1.68, Spn DPM-DC inh inactive and A340 absorber 1.15.
Screening COC(=O)c1cc(Cc2ccc(N)c(C(=O)OC)c2)ccc1N returned MK inhibit 4.0, NADH enzymes 5.0%, Spn PMK inh 5.0, Autofluor 339 2.15* and A340 absorber 1.07.
Screening CCN(CC)CCNC(=O)c1nn(-c2ccc(C)cc2)c(=O)c2c1c1ccccc1n2C returned MK inhibit 6.0, NADH enzymes 8.0%, Spn PMK inh 4.0, Autofluor 339 3.07*, Spn DPM-DC inh inactive and A340 absorber 1.03.
`COc1ccc(OC)c(NC(=O)CNC(=O)Cn2ccc3ccccc3c2=O)c1` gave MK inhibit 6.0, NADH enzymes 14.0%, Spn PMK inh 30.0*, Autofluor 339 1.19, Spn DPM-DC inh inactive and A340 absorber 1.07.
CSc1nc2nc(C)cc(-c3ccccc3)n2n1 was read as MK inhibit 10.0, NADH enzymes 7.0%, Spn PMK inh 1.0, Autofluor 339 1.73, Spn DPM-DC inh inactive and A340 absorber 1.04.
`CCCN1CC=C2C(C#N)=C(N)C(C#N)(C#N)C(c3cccc(OC)c3OC)C2C1` (centres undefined) gave MK inhibit 0.0, NADH enzymes 4.0%, Spn PMK inh 12.0, Autofluor 339 2.17*, Spn DPM-DC inh inactive and A340 absorber 1.01.
CCn1c(=O)c2cc(C(=O)NCc3cccs3)sc2c2ccccc21 was read as MK inhibit 0.0, NADH enzymes 4.0%, Spn PMK inh 7.0, Autofluor 339 1.82, Spn DPM-DC inh inactive and A340 absorber 1.09.
COc1ccc(-c2oc3ncnc(NCCCN4CCOCC4)c3c2-c2ccc(OC)cc2)cc1 was read as MK inhibit 17.0, NADH enzymes 17.0%, Spn PMK inh 16.0, Autofluor 339 3.75* and A340 absorber 1.12.
Cc1ccc(Nc2nc(OC(C(F)(F)F)C(F)(F)F)nc(N3CCOCC3)n2)cc1 was read as MK inhibit 9.0, NADH enzymes 5.0%, Spn PMK inh 3.0, Autofluor 339 1.08, Spn DPM-DC inh inactive and A340 absorber 1.01.
`c1ccc(Cn2c(-c3ccco3)nc3nc4ccccc4nc32)cc1` gave MK inhibit 9.0, NADH enzymes 12.0%, Spn PMK inh 15.0, Autofluor 339 3.69* and A340 absorber 1.08.
For COC(=O)c1ccc(Nc2ncnc3c2cnn3-c2cccc(C)c2)cc1 the results were MK inhibit 0.0, NADH enzymes 4.0%, Spn PMK inh 7.0, Autofluor 339 2.15* and A340 absorber 1.12.
Screening N#Cc1nc(-c2ccco2)oc1N1CCOCC1 returned MK inhibit 13.0, NADH enzymes 14.0%, Spn PMK inh 15.0, Autofluor 339 3.92* and A340 absorber 1.04.
`O=C(CCCn1c(=O)[nH]c2cc(Cl)ccc2c1=O)NCCCN1CCCC1=O` gave MK inhibit 2.0, NADH enzymes 2.0%, Spn PMK inh 4.0, Autofluor 339 1.04, Spn DPM-DC inh inactive and A340 absorber 1.02.
CCc1cc(N2CCOCC2)cc2c1[nH]c1ccccc12 was read as MK inhibit 9.0, NADH enzymes 6.0%, Spn PMK inh 3.0, Autofluor 339 3.95* and A340 absorber 1.01.
